B1: chr8:143915815:143915916:-|3pUTR|ENSG00000178209|msi1|FALSE|unique (ssRNA)
RNA: GGGAGUUCUACAGUCCGACGAUCGCCAGGUGCCUUGGAGGGUCCCAAGCUGGGCCCCAGCCCACCCUCCUGUCUUCCCAGGGUAGCCCGCCUGCCAGUCCUAGCUGCACAGGGCAGCUGGGCCCAACCCUGUCUGUAGAGGGCCAACAGAGGAUUGAGCAUCA
B2: chr1:17067933:17068034:-|3pUTR|ENSG00000117115|msi1|total|mutant (ssRNA)
RNA: GGGAGUUCUACAGUCCGACGAUCACAUAAGGACCCUGGCCUACCCUCCAGCCCAACAGCCAGUUCUGGGUCAGCUGCCAACUCCGGGGUGGUUUGAUUAUCCCAUUGAAAUUCACCAGUGCCUUUGCCAAAGACCCUCUCAUUCAACAGAGGAUUGAGCAUCA
B3: chr22:31279490:31279591:+|3pUTR|ENSG00000182541|msi1|FALSE|unique (ssRNA)
RNA: GGGAGUUCUACAGUCCGACGAUCAGCAGCUUGGGCUGGGAAGAGGUGGUGGCAGAGUCUCAAAGCUGAGAUGCUGAGAGAGAUAGCUCCCUGAGCUGGGCCAUCUGACUUCUACCUCCCAUGUUUGCUCUCCCAACUCAUUAGCAACAGAGGAUUGAGCAUCA
B4: chr1:193029531:193029688:-|CDS|ENSG00000116750|unk|total|mutant (ssRNA)
RNA: GGGAGUUCUACAGUCCGACGAUCUUGAUAUCUUCACUUUUAUAUUUUACCGGUAAUUAAUAAUGCUUGUGCUACUCAAGCCACCGUGAGUGUGUUACUGAACUGUACCCACCAGGAUGUCCAUUCCGGCGAGACAUUAUCAGACAACAGAGGAUUGAGCAUCA
B5: ENSG00000099250:stop:overlap|stop_codon|ENSG00000099250|stop_codon|NA|stop_codon (ssRNA)
RNA: GGGAGUUCUACAGUCCGACGAUCCAAUUCACGGAGAAAUGUGGUCAUCUGGAAAAGGAGUCUGCUCCCUGGAUGCGAAUCUGUAGCCUGGAUUCUGGAAGGCGAUGCUGAUUUAGGAGGUGGAGUGAAUGGAGAAUUGAAAAGCAACAGAGGAUUGAGCAUCA
B6: chr12:10081268:10081413:-|three_prime_utr|ENSG00000150048|control|control|control (ssRNA)
RNA: GGGAGUUCUACAGUCCGACGAUCUCAGUACUACCAGCUCUCCAAUACUGGUCAAGACACCAUUUCUCAAAUGGAAGAAAGAUUAGGAAAUACGUCCCAAGAGUUGCAAUCUCUUCAAGUCCAGAAUAUAAAGCUUGCAGGAAGCAACAGAGGAUUGAGCAUCA
B7: chr15:63774837:63774950:-|CDS|ENSG00000103657|unk|total|mutant (ssRNA)
RNA: GGGAGUUCUACAGUCCGACGAUCGUAACAACAUUUCUUAAAGGAGUCACUAUUCCUAAUUCUGGGGCAGACACUUCCGGUCGCCGAUCCGCUUCUGAGUUGCUGCUUGGUUUGGCAGCUCAACGAGGCUCAUUGCGAUAUCUUCAACAGAGGAUUGAGCAUCA
B8: ENSG00000086827:stop:overlap|stop_codon|ENSG00000086827|stop_codon|NA|stop_codon (ssRNA)
RNA: GGGAGUUCUACAGUCCGACGAUCUAAUUCGUGCCUUGUUUCAGAACACAGAAAGAAGAGCAGCUGCCCUUGCUAAAAUUAAAUAGCUCCAUCUUCUUAAGAAAGCUAUGUCUUGAAUAUGUGGAUUCUUCCCUUGGCAUAAUUCAACAGAGGAUUGAGCAUCA
B9: chr10:27397735:27399240:-|CDS|ENSG00000182077|control|control|control (ssRNA)
RNA: GGGAGUUCUACAGUCCGACGAUCUCUUCUAGGCUACCCAGUGUUACAAAGUGCAAUUUCAACAAUAAUAGGGGUGUGUGUUUUAGCUGCAGCGAAAGCAUACAUCUUCAGAACAUUUUUUAAGAUUAUGUUUCUUGUUAUGAUCAACAGAGGAUUGAGCAUCA
B10: ENSG00000124766:be:win_3751|3pUTR|ENSG00000124766|bound_else_gene|NA|bound_elsewhere_windowed (ssRNA)
RNA: GGGAGUUCUACAGUCCGACGAUCUUGUACAUUUAAGUCUGUAUUAUAAUAAGCAAAAAGAUUGUGUGUAUGUAUGUUUAAUAUAACAUGACAGGCACUAGGACGUCUGCCUUUUUAAGGCAGUUCCGUUAAGGGUUUUUGUUUCAACAGAGGAUUGAGCAUCA
B11: chr13:45957189:45957298:-|CDS|ENSG00000123200|unk|total|mutant (ssRNA)
RNA: GGGAGUUCUACAGUCCGACGAUCUGUUUUUGUUUUCUUCAAACCGGGCACCAUAAAACAAGCUUACACGAGUGCUCCAAUGGCCGACAAUGAAUUACUUCGAUUGAGUCUUCGGUUAUUUAAGCGGAAGACUACUUGCCAUGCCAACAGAGGAUUGAGCAUCA
B12: chrX:130230552:130230660:-|CDS|ENSG00000056277|unk|total|mutant (ssRNA)
RNA: GGGAGUUCUACAGUCCGACGAUCAUCAGAACGUCCAUGUGAUGAAGACAAGACUGAUUCAGAGACAGGAAAGUUGAUCAUGUCCGUCAAUGAGUUUUAUUAUGGAAGGCAUGAAGGAGUCACUGAGAAAGAGCCAAAGACUUACAACAGAGGAUUGAGCAUCA
B13: ENSG00000107863:be:win_2551|CDS|ENSG00000107863|bound_else_gene|NA|bound_elsewhere_windowed (ssRNA)
RNA: GGGAGUUCUACAGUCCGACGAUCUUAAUUCGCCGUCAGCUCUCACAUGACCACGAAUCUGUUGGCCCUCCUAGCCUGGAUGCUCAGCCCAACUCAAAGACAGAAAGAUCAAAAUCAUAUGAUGAGGGUCUGGAUGAUUACAGACAACAGAGGAUUGAGCAUCA
B14: chr20:57651677:57651767:-|3pUTR|ENSG00000124225|msi1_unk|FALSE|overlapping (ssRNA)
RNA: GGGAGUUCUACAGUCCGACGAUCGUUGAGCUGUGUCUUGAAGGCAAAAGAAAAAAAAUUUCUACAGUAGUCUUUCUUGUUUCUAGUUGAGCUGCGUGCGUGAAUGCUUAUUUUCUUUUGUUUAUGAUAAUUUCACUUAACUUUCAACAGAGGAUUGAGCAUCA

In all, about 5,800 sequences were measured (“enrichment r”: median about 0.68, highest 2% from about 11 on). A selection follows.

The assay has as its target T1, UNK ZnF1-6 (called full-length) (human, UniProt Q9C0B0 30-357).
T1 sequence: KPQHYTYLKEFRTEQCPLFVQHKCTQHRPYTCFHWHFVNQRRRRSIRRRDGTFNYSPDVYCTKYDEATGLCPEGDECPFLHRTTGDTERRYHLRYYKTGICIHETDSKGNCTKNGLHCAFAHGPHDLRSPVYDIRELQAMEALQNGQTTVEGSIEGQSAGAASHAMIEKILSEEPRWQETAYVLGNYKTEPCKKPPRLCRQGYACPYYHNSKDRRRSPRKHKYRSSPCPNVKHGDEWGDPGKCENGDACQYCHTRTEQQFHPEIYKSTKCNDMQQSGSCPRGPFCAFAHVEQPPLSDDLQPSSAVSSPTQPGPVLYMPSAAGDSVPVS
Put plainly: nsRBNS (natural sequence RNA bind-n-seq); RBNS binding buffer (assumed for nsRBNS): 25 mM Tris pH 7.5, 150 mM KCl, 3 mM MgCl2, 0.01% Triton X-100, 500 ug/ml BSA, 20 U/ml SUPERase-In, 4 C; UNK is unkempt and MSI1 is Musashi-1; names of the RNAs are library labels; protein concentration not given here; high values mean tight binding.
The molecule B1 yielded a binding signal of 1.03 enrichment R.

Take B2: the binding signal came out at 0.749 enrichment R.

B3 had a binding signal of 0.852 enrichment R. As to B4, the binding signal was 0.805 enrichment R. The molecule B5 yielded a binding signal of 0.76 enrichment R. The value for B6 was 0.413 enrichment R; that for B7 was 0.574 enrichment R. In turn, B8 displayed a binding signal of 1.49 enrichment R. As to B9, the binding signal came out at 0.38 enrichment R. Turning to B10, the binding signal came to 0.359 enrichment R.

As for B11, the binding signal is 0.325 enrichment R. Take B12: the binding signal was 0.608 enrichment R.

For the molecule B13, the binding signal is 0.436 enrichment R. To B14 belongs 1.22 enrichment R.

For the origin of these results see paper PMC12136788.
